Source: PubChem BioAssay
Many of the other results were omitted from the sample, so hits are more common in it than they were.
Pf Dd2 growth: blocks in vitro growth of P. falciparum Dd2; Potency, µM (series often up to 28.9 µM), without a hit: at the top dose activity, negative = inhibition, actives largely listed as inhibitors; P. falciparum Dd2 growth, SYBR Green, 72 h; 120,000 tested, 4.3% active; active means well fitted inhibition curve with a large enough effect;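 further: plate controls were DMSO vehicle for no effect and reference drug for full effect; nearly all actives have a fitted effect of over 65% in size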
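Infected erythrocytes (Dd2, 0.3% parasitemia, 2.5% hematocrit final) are added to compound in RPMI-1640/Albumax II medium, grown 72 h at 37C in low oxygen, then lysed with saponin/Triton-X containing SYBR Green and read by fluorescence.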
Active calls of the source: *; i = inactive; [ ] = dose if it differs, or a comment. Potency means the concentration at half of the fitted maximal effect.

SMILES | Pf Dd2 growth
O=C1CNc2ccc(C(=O)N3C[C@H](CO)C[C@H](CN4CCCC4)C3)cc2N1 | -9%
COC(=O)[C@@H]1Cc2c([nH]c3ccccc23)[C@H]2C[C@@H](NCCc3cnc[nH]3)C[C@@H](c3cccc(Cl)c3)N21 | i
O=C(C[C@@H]1CCNC[C@@H]1Cc1cc(-c2ccccc2)on1)N1CCOCC1 | 10%[44.1 µM]
Cc1ccc(Cn2ccn(Cc3cccc(C(F)(F)F)c3)c(=O)c2=O)cc1 | i
O=C(CCn1nnc(-c2ccccc2)n1)N1CCCC2(CCNCC2)CC1 | -10%
CN(Cc1ccccc1C(F)(F)F)Cc1cccc2ccccc12 | i
COc1ccc(CN2Cc3[nH]nc(-c4ccccc4)c3CC2=O)cc1 | -17%[44.1 µM]
O=C(N[C@H]1CCN2C(=O)c3cc(-c4ccccc4F)ccc3NC(=O)[C@@H]2C1)c1ccc(F)c(Cl)c1 | -21%
Cc1ccc(F)c(S(=O)(=O)NC[C@@H]2CCNC[C@H]2O)c1 | -3%
Cc1ccc(C2C=C(c3ccc(Cl)cc3)Nc3nc(NC(=O)c4ccco4)nn32)cc1 (stereo not given) | 3.5µM*
O=c1[nH]c(C2CCCN(CC3CCCC3)C2)nc2ccc(F)cc12 (stereo not given) | 2.2µM*
CN(C)c1ccc(CN2CCC3(Cc4ccccc4NC3=O)C2)cc1 (stereo not given) | 10µM*
CC(C)S(=O)(=O)c1oc(-c2ccc(F)cc2)nc1S(=O)(=O)c1ccccc1 | 6.3µM*
CC(C)=CCn1c(-c2cc(C)oc2C)cn2cc(C(=O)N[C@@H](C)C(N)=O)nc2c1=O | -7%
Cc1ccc(C)c(NC(=O)Cn2cc(S(=O)(=O)Cc3cccc(Cl)c3)c3ccccc32)c1 | 11%
Cn1cc(CN2CC[C@@H](c3ccc4c(c3)OCO4)[C@H](O)C2)c2ccccc21 | 8.9µM*
CN(C)c1cc(=O)c2ccnc(-c3ccc(N4CCOCC4)cc3)c2o1 | i
COc1ccc(C(=O)N2CCCN(S(=O)(=O)c3ccccc3)CCC(=O)NCC2)cc1 | i
Cc1ccc2c(c1)N(C(=O)N1CCC(C(=O)NCCc3ccc(Cl)cc3)CC1)CC(C)O2 (stereo not given) | 8.9µM*
Cc1noc(C)c1Cc1c(C(=O)NCCn2c(C)cnc2C2CC2)noc1C | i
CC(Cn1cncn1)NC(=O)c1cccc(S(=O)(=O)N2CCOCC2)c1 (stereo not given) | 2%
O=C(Nc1ccc2c(c1)CN(Cc1ccc(Cl)cc1)C(=O)CO2)c1ccccc1 | -14%
CCSc1nnc(-c2ccccc2NC(=O)C(CC)n2cccn2)c(=O)[nH]1 (stereo not given) | 16%
Cc1c(C(=O)Nc2ccc(F)c(C(F)(F)F)c2)sc2nc(-c3ccccc3)cn12 | 11µM*
COc1ccc(F)c(CN2CCC(CO)(CN3CCCC3)CC2)c1 | i
SMILES | Pf Dd2 growth
Cc1cc(CN2C[C@@H](CO)[C@H](NC(=O)c3ccccc3)C2)n(C)n1 | 35%
CNC(=O)[C@H]1C[C@H](Oc2cccnc2)CN1S(=O)(=O)c1cccc(OC)c1 | -33%
O=C(Nc1ccc(F)c(Cl)c1)C1CCN(C(=O)c2ncn3c2COC(c2ccccc2)C3)CC1 (stereo not given) | -24%
O=C(c1cc2cc(F)ccc2[nH]1)N1CCC(CO)(CCCc2ccccc2)CC1 | -13%
CN(C)[C@@H]1[C@@H](NC(=O)CCc2nc3ccccc3[nH]c2=O)[C@H]2CCO[C@H]21 | -5%
O=C(c1cccc(O)c1)N1CCCC(CCc2cccc(C(F)(F)F)c2)C1 (stereo not given) | i
CN1C[C@@H](NC(=O)C2CC2)C[C@H]1c1nc(-c2ccncc2)no1 | i
COc1ccc(NC(=O)c2c(NCc3cccc(F)c3)sc3c2CCCC3)c(OC)c1 | 8.9µM*
CN(CCCc1cnn(C)c1)C(=O)[C@H]1CNC[C@@H](C(=O)N2CCOCC2)C1 | -3%
CCCN(CC1CCOC1)C(=O)Nc1ccc(Br)cc1 (stereo not given) | 2%[5.79 µM]
CNC(=O)N1CCC(Cc2ncc(C)n2CCOC)C1 (stereo not given) | 2%
COc1ccc2nc(C[C@@H]3C[C@@H](C(C)C)[C@H](CNC(=O)CC4(CC(=O)O)CCCC4)C=C3C)[nH]c2c1 | i
COc1cc2c(cc1OC)C(CNC(=O)c1cccs1)N(C(=O)Nc1ccccc1F)CC2 (stereo not given) | i
COc1cccc(CN2CCC(c3nn(Cc4ccccc4)c(=O)[nH]3)CC2)c1 | i
COc1cc2c(cc1OC)C(COc1ccc3c(C)cc(=O)oc3c1)N(C(=O)c1ccc(Cl)cc1)CC2 (stereo not given) | 8.9µM*
CC(C)C1CN(S(=O)(=O)C2CC2)CCC(=O)N1Cc1ccc(F)cc1 (stereo not given) | 2%
O=C(c1ccco1)N1CCN(c2ncncc2-c2nc(-c3ccccc3)no2)CC1 | 4µM*
C[S+](=O)([O-])c1ccc(-c2nc(C(=O)N3CCN(c4ncccn4)CC3)n3ccncc23)cc1 | 11µM*
COc1cc(F)ccc1-c1cc(-c2c(C)noc2C)c2cncn2c1 | 3.5µM*
CCOc1ccc(NC(=O)c2c(NCc3sccc3C)sc3c2CCCCC3)cc1 | 11µM*
Cc1ccc(NC(=O)CN2C(=O)C(C)(C)c3ccccc32)cc1 | -12%
Cc1ccc(Cn2c(C3CCN(C(=O)c4ccc(C(C)(C)C)cc4)CC3)n[nH]c2=O)cc1 | 2.5µM*
Cc1cccc(C(=O)N2C(C(=O)NCC(C)C)COC23CCN(C(=O)c2ccccc2C)CC3)c1 (stereo not given) | i
CCOc1ccccc1CNC(=O)CSc1nnc(C)c2c(C)n(-c3ccccc3)nc12 | -4%
COC(=O)[C@H](NC(=O)[C@@H]1C[C@H](NC(=O)Nc2ccc(F)cc2F)CN1C(=O)c1cccn1C)C(C)C | 14%
SMILES | Pf Dd2 growth
COc1cccc(CC(=O)N2CCCC3(C2)NC(=O)N(Cc2ccc(Cl)cc2)C3=O)c1 (stereo not given) | i
CCCn1cnnc1CNC(=O)C1(Oc2ccc(Cl)cc2)CCNCC1 | 7%
Cc1ccc(C2Cn3nnc(C(=O)N4CCC(C(=O)NC(C)c5ccc(F)cc5)CC4)c3CO2)cc1 (stereo not given) | i
CS(=O)(=O)N1CCC(OC2CCN(C(=O)Nc3cccc(Cl)c3)CC2)CC1 | i
CCCn1c(C)cnc1CC1CCN(C(=O)C2(c3ccc(OC)cc3)CC2)C1 (stereo not given) | 5µM*
C#CCNC(=O)C[C@@H]1O[C@H](CNC(=O)c2ccc(C)cc2)[C@@H](O)[C@H]1O | 10%[44.1 µM]
CC(C)(C)C1CCc2nc(NC(=O)COc3ccccc3[N+](=O)[O-])sc2C1 (stereo not given) | i
CCCN(C(=O)c1cc2c(=O)oc3ccccc3c2s1)c1cccc(Cl)c1 | 11%
CCN1C(=O)C(CC(=O)NC2CCCCC2)Sc2ncccc21 (stereo not given) | 6%
COc1ccc(CN2CCC3(CC2)CC(O)CCO3)cc1OC (stereo not given) | 2%
COc1ccc(-n2c3c(cc(-c4nc(-c5ccc(Cl)cc5)cs4)c2=O)C(=O)CC(C)(C)C3)cc1Cl | 8%
CCOCC1(C)COc2ccc(C(=O)Nc3ccccc3)cc2N1 (stereo not given) | i
CC(C)C1c2nccn2CCCN1C(=O)Cn1c(=O)oc2ccccc21 (stereo not given) | -19%
Cc1cccc(C)c1NC(=O)C1CCN(S(=O)(=O)c2cccc3nsnc23)CC1 | 16%
